# Assay outcomes from PubChem.
# Only some compounds are listed: those with a hit (about 3.8% of all), similar ones and a draw of the others.
# PfHsp90 set2 = inhibits growth of yeast expressing Plasmodium falciparum Hsp90. S. cerevisiae expressing PfHsp90, BacTiter-Glo ATP, 48 h; yeast lacking PDR1 and PDR3 efflux regulators. inhibition, % at 9.4 µM. 0.32% of 310,000 active;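 active = every replicate shows inhibition above about 80%, whatever the replicate mean, limit read from the data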
# B2AR ag = agonists of human beta-2 adrenergic receptor inducing internalization. P07550. Am2.2-beta2AR cells, FAP receptor internalization, flow cytometry. response, % (no concentration beside the values). 0.43% of 340,000 active. AID 504454;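 active = response above a set limit, near 3 SD of response in nonfluorescent compounds, cut at about 42% in these data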
# Target sequence (P07550 whole entry, looked up): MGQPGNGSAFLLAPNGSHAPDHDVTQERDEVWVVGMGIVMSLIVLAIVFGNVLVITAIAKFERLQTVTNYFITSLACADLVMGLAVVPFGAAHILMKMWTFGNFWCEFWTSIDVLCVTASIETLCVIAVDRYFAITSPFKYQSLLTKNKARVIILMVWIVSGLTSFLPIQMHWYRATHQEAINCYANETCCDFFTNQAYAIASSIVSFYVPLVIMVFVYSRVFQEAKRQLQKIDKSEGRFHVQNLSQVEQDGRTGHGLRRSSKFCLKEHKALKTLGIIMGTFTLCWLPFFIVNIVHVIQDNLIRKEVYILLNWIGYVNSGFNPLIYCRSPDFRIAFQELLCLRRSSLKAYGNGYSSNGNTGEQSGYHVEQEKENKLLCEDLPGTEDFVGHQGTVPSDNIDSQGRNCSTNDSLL
# tim23-1 inh = growth inhibitors of tim23-1 mutant yeast; 1.3% of 330,000 active; S. cerevisiae tim23-1 growth, BacTiter-Glo luminescence, 24 h; AID 463212; inhibition, % at 20 µM;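 active = growth inhibition of the mutant yeast at or above 50%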;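 note: temperature-sensitive mutant grown at 25 °C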
# tim10-1 inh = growth inhibitors of tim10-1 mutant yeast; S. cerevisiae tim10-1 ts strain growth, BacTiter-Glo, 24 h; inhibition, % at 20 µM; 2.2% of 330,000 active; AID 463190;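 active = inhibition of at least 40%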;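 note: mutant grown at 25 °C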
# TIM10 inh = TIM10 yeast growth inhibition. S. cerevisiae TIM10 strain growth, BacTiter-Glo luminescence, 24 h. inhibition, % at 10 µM. 1.4% of 330,000 active. AID 463195;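 active = inhibition of 40% or more at the single tested concentration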;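 note: wild-type TIM10 isogenic control strain grown at permissive 25 °C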
# B2AR ag CP1 = human beta-2 adrenergic receptor agonism, cherry pick | shares compounds with B2AR ag | Am2.2-beta2AR cells, FAP surface receptor, flow cytometry; hits give low values | percent response (surface receptor), % at 10 µM | 25% of 1,100 active;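 active = surface receptor percent response at or below 58%, roughly 3 SD from nonfluorescent compounds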
# FAP fluor counter = counter-screen for beta-2AR agonists: fluorescence in Am2.2 cells; shares compounds with B2AR ag; FAP fluorogen flow cytometry, fluorescence counterscreen; hits give low values; calls only at 10 µM; 1,100 tested, under 10 active; AID 588765;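 active = percent response below a set limit in fluorescence channel 1 and below 50% in channel 8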
# Hits are given with their value; – = inactive; · = not tested or not shown.
SMILES,PfHsp90 set2,B2AR ag,tim23-1 inh,tim10-1 inh,TIM10 inh,B2AR ag CP1,FAP fluor counter
Cc1ccc2c(c1)/C(=C/c1ccccc1F)C(=O)N2,–,–,–,–,–,·,·
CCN(CC)CCCn1c2c(c(SCC(=O)Nc3nc4ccccc4s3)nc1=O)CCC2,·,–,–,–,–,·,·
CCOC(=O)c1ccc(N2C(=O)c3n[nH]c(-c4ccco4)c3C2c2cccc([N+](=O)[O-])c2)cc1 (centres undefined),–,85,–,–,–,23,–
COc1cc(CNC(=O)c2ccc3oc(C(C)C)nc3c2)cc(OC)c1,–,–,–,–,–,·,·
Cc1ccc(C)c(C(=O)NC(C)c2ccc(-n3ccnc3)cc2)c1 (centres undefined),–,–,–,–,–,·,·
Cc1ccc2c(c1)C(=O)N(CCCCO)C2=O,–,84,–,–,–,–,–
O=C(Nc1ccc(N2CCN(Cc3ccccc3F)CC2)cc1)c1ccccc1[N+](=O)[O-],–,–,–,–,–,·,·
COc1cc(/C=C2\C(=O)ON=C2c2ccccc2)cc(Br)c1O,–,–,–,–,–,·,·
CCCN1CCc2c(sc3nc(SCC)n(-c4ccc(OC)cc4)c(=O)c23)C1,–,–,–,–,–,·,·
COc1ccccc1C(=O)N1c2ccccc2Sc2ccccc21,–,–,–,–,–,·,·
COc1ccc(S(=O)(=O)Cc2ccccc2)cc1N,·,–,–,–,–,·,·
COc1cc(N)c2ncccc2c1Br,–,–,·,·,·,·,·
O=C(Nc1nnc(SCc2ccccn2)s1)C1CC(=O)N(c2ccc(F)cc2)C1 (centres undefined),–,–,–,–,–,·,·
O=C(Nc1nnc(Cc2ccccc2F)s1)Nc1ccccc1F,–,–,–,–,–,·,·
CC(C)c1ccc(NC2CCCN(C(=O)c3n[nH]c4c3CCC4)C2)cc1 (centres undefined),–,–,–,–,–,·,·
Nc1cccc(C#Cc2ccc3c(=O)c4ccccc4oc3c2)c1,–,48,–,–,–,28,–
Cc1nc2ccccc2c(N)c1C(=O)/C=C/c1ccccc1,–,–,–,–,–,·,·
O=C(c1ccco1)N1CCCC(c2nc3c(nnn3Cc3c(Cl)cccc3Cl)c(=O)[nH]2)C1 (centres undefined),–,50,–,–,–,–,–
CN(CC(=O)Nc1ccc(F)c(F)c1F)C(=O)c1nn(Cc2ccccc2)c(=O)c2ccccc12,·,–,–,–,–,·,·
CCOc1ccc2nc(SCCNS(=O)(=O)c3ccccc3)sc2c1,–,61,–,–,–,–,–
CCCCC(=O)Nc1ccc(C(=O)N2CCCC(C(=O)OCC)C2)cc1 (centres undefined),·,61,–,–,–,41,–
Cc1ccc(NC(=O)CSCC(=O)Nc2cccc3ncccc23)cc1,·,–,–,–,–,·,·
COC(=O)c1cc(-c2ccc(C)o2)nc2ccccc12,–,–,–,–,–,·,·
O=c1[nH]nnc2cc(Cl)ccc12,–,–,·,·,·,·,·
CCCCN(C)CCCNC(=O)CN1C(=O)COc2ccc(S(=O)(=O)N3CCOCC3)cc21,–,–,–,–,–,·,·
SMILES,PfHsp90 set2,B2AR ag,tim23-1 inh,tim10-1 inh,TIM10 inh,B2AR ag CP1,FAP fluor counter
O=C(c1ccco1)N1CCN(C(=O)C2CC(=O)N(c3ccccc3)C2)CC1 (centres undefined),–,–,–,–,–,·,·
Fc1ccc(-c2nn(-c3ccccc3)cc2CNCc2ccccc2)cc1,–,44,–,–,–,–,–
CCOc1ccc2nc(Cl)c(/C=C/C(=O)c3ccco3)cc2c1,·,–,–,–,–,·,·
COc1cc(-c2cc(N)n(S(=O)(=O)c3ccccc3)n2)cc(OC)c1OC,–,62,–,–,–,–,–
O=C1CSC(=S)N1N=Cc1ccc(Cl)s1,–,–,·,·,·,·,·
CCOc1cccc(CN2CCC(Oc3ccc(C(=O)N4CCCC4)cc3)CC2)c1,–,–,–,–,–,–,–
Cc1cccc(N=Nc2cn[nH]c2-c2ccco2)c1,–,–,–,–,–,·,·
Cc1ccc(Cn2c(N)c(S(=O)(=O)c3cccs3)c3nc4ccccc4nc32)cc1,–,52,–,–,–,–,–
Cc1ccc(OCCn2c(=S)[nH]c3ccccc32)c(C(C)C)c1,–,69,–,–,–,–,–
CCOC(=O)c1ccc(NC(=S)NNC(C)(C)C)cc1,–,–,–,–,–,–,–
CCCNc1nc(-c2ccccc2)c(C(=O)OCC)cc1C#N,–,50,–,–,–,–,–
CCOC(=O)c1cc(NC(=O)N(C)C2CCCCC2)c(C)nc1C,–,48,–,–,–,–,–
COC(=O)c1ccc(COc2cc(O)c3c(c2)OC(C)(C)CC3=O)cc1,–,45,–,–,–,–,–
CCC(C)Nc1cc(C)c(C#N)c2nc3ccccc3n12 (centres undefined),–,–,–,–,–,·,·
COc1ccc(C(=O)N2CCN(c3ccccc3Cl)CC2)cc1S(=O)(=O)NC1CC1,–,–,–,–,–,·,·
CCCCNC(=O)c1ccccc1Cl,·,–,–,–,–,·,·
COc1ccccc1/C=C/c1onc(C)c1S(=O)(=O)N1CCC(C(=O)NC(C)C)CC1,–,44,–,–,–,–,–
COc1ccc2[nH]c3c(NCCC4=CCCCC4)ncnc3c2c1,–,45,·,·,·,–,–
O=C(O)c1c(C(=O)N2N=C3/C(=C/c4ccccc4)CCCC3C2c2ccccc2)cccc1[N+](=O)[O-] (centres undefined),–,–,–,–,–,·,·
COc1ccc(C(=O)NC(=S)NCCc2ccccc2)cc1,–,–,–,–,–,·,·
Cn1c(CNC(=O)C(Cc2ccccc2)NC(=O)c2ccccc2F)cc(=O)n(C)c1=O (centres undefined),–,–,–,–,–,·,·
CC(C)Cc1nc2sc3c(NCc4ccco4)ncnc3c2c2c1COC(C)(C)C2,–,65,–,–,–,28,–
Cc1ccc(-c2nc(NC(=O)c3nn(C)cc3[N+](=O)[O-])sc2C)cc1,–,104,–,–,–,9.7,–
Cc1ccc(CN(C)C(=O)c2cc(COc3cccc(C(F)(F)F)c3)on2)o1,–,–,–,–,–,·,·
Cc1c(Cl)cccc1N=c1c([N+](=O)[O-])nn(-c2ccccc2)n1O,–,–,–,–,–,·,·
CC(Sc1nc(NCc2ccccc2)nc(N(C)C)n1)C(=O)Nc1ccccc1 (centres undefined),–,–,–,–,–,·,·
